# Laboratory results from PubChem BioAssay.
# Several values for one entry are separate records, joined by “and”; a condition that tells them apart may be missing. Equal values may be shown once. The source holds several records for some structures; these can differ, active in one and inactive in another. Activity calls are given as the source filed them. Unless noted, no rule for the calls is given here.
# Columns and labels:
# [1] = test system: Hepatitis C virus NS3 helicase; assay: HCV NS3 helicase inhibitors, primary screen, biochemical, fluorescence polarization, LOPAC1280 library (AID 687035; in the data active = inhibition above about 37%); conditions: Purified HCV NS3 helicase, Cy5-dT15 ssDNA binding fluorescence polarization; stronger effect = higher value; concentration not given here
# [2] = Cy5 fluorescence quenching or enhancement artefacts, artefact control for HCV NS3 helicase inhibitor project, biochemical, LOPAC1280 (AID 687037); conditions: Cy5-DNA-NS3h complex fluorescence interference counterscreen
# [3] = Cy5 fluorescence interference with SSB-bound oligo, artefact control for HCV NS3 helicase inhibitor project, biochemical, NIH Clinical Collection, E. coli SSB (AID 743268)
# [4] = test system: Hepatitis C virus NS3 helicase; assay: HCV NS3 helicase inhibitors, primary screen, biochemical, fluorescence polarization, NIH Clinical Collection (AID 743270); conditions: NS3 helicase binding to Cy5-dT15 DNA, stronger effect = higher value, concentration not given here
# [5] = target: Single-stranded DNA-binding protein (Escherichia coli (strain K12)) (UniProt P0AGE0); assay: E. coli SSB displacement from DNA, counter-screen for HCV NS3 helicase inhibitor project, biochemical, fluorescence polarization, NIH Clinical Collection (AID 743271; in the data active = inhibition above about 28%); conditions: stronger effect = higher value, concentration not given here
# [6] = fluorescence interference in NS3h assay format, artefact control for HCV NS3 helicase inhibitor project, biochemical, NIH Clinical Collection (AID 743272); conditions: fluorescence interference counterscreen, stronger effect = lower value;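 also: HCV NS3 helicase with a Cy5 labelled single stranded DNA probe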
# [7] = stimulators of nuclear beta-catenin in C2C12, primary screen, imaging, WNT3A-conditioned medium, mouse C2C12, NPC library (AID 1117326; in the data active = nuclear beta-catenin stimulation mostly above about 4.2%, no sharp cut-off; inactive = mostly below about 10%); conditions: stronger effect = higher value
# [8] = test system: Neuropilin-2 / VEGF-C interaction (human); assay: inhibitors of NRP2–VEGF-C binding, biochemical, microplate binding format, z-score (AID 743281); conditions: microplate NRP2/VEGF-C binding assay; stronger effect = lower value
Structure (SMILES),inhibition [1],fluorescence ratio (interference) [2],fluorescence ratio [3],inhibition [4],inhibition [5],fluorescence ratio [6],nuclear beta-catenin stimulation ([7]; at 10 µM),"nuclear beta-catenin stimulation ([7]; stimulation, at 2 µM)",z-score [8],outcome [8]
CCN(CC)CCNC(=O)c1cc(Cl)c(N)cc1OC,-4% (inactive),1 (inactive),1.01 (inactive),-3.18% (inactive),-0.48% (inactive),0.98 (inactive),0.2% (inactive),-1.4%,–,–
CCOC(=O)[C@H](CCc1ccccc1)N[C@@H](C)C(=O)N1[C@H](C(=O)O)C[C@@H]2CCC[C@@H]21,–,–,1.01 (inactive) and 1.04 (inactive),-1.98% (inactive) and -3.18% (inactive),-0.1% (inactive) and -0.48% (inactive),0.79 (active) and 1.02 (inactive),0.8% (inactive),1.9%,-0.497 (inactive),–
O=C1CC2(CCCC2)CC(=O)N1CCCCN1CCN(c2ncccn2)CC1,0% (inactive),1 (inactive),–,-6.82% (inactive),1.05% (inactive),1.03 (inactive),0.7% (inactive),2.6%,–,–
CC(C)NCC(O)COc1ccc(CCOCC2CC2)cc1 (stereo unspecified),-6% (inactive),0.9 (inactive),1.03 (inactive),5.94% (inactive),3.75% (inactive),0.95 (inactive),3.6% (inactive),3.7%,-0.0183 (inactive),–
CCN(CC)CCNC(=O)c1cc(S(C)(=O)=O)ccc1OC,-3% (inactive),0.9 (inactive),–,–,–,–,1.9% (inactive),0.2%,–,–
NS(=O)(=O)c1cc(C(=O)O)c(NCc2ccco2)cc1Cl,–,–,0.95 (inactive),–,–,0.89 (inactive),0.5% (inactive),1.3%,–,–
COc1ccc(CC2c3cc(OC)c(OC)cc3CC[N+]2(C)CCC(=O)OCCCCCOC(=O)CC[N+]2(C)CCc3cc(OC)c(OC)cc3C2Cc2ccc(OC)c(OC)c2)cc1OC (stereo unspecified),–,–,1.03 (inactive),-1.09% (inactive),1.97% (inactive),1.02 (inactive),21.5% (inactive),0.3%,–,inactive
NC(N)=Nc1nc(CSCC/C(N)=N/S(N)(=O)=O)cs1,–,–,0.96 (inactive),3.56% (inactive),6.83% (inactive),0.9 (inactive),0.9% (inactive),-1.4%,-0.254 (inactive),–
COc1cccc2c1C(=O)c1c(O)c3c(c(O)c1C2=O)C[C@@](O)(C(=O)CO)C[C@@H]3O[C@H]1C[C@H](N)[C@H](O)[C@H](C)O1,–,–,0.07 (active),7.52% (inactive),90% (active),0.4 (active),28.9% (inactive),27.7%,0.436 (inactive),–
Clc1ccccc1C(c1ccccc1)(c1ccccc1)n1ccnc1,-2% (inactive),1 (inactive),0.9 (inactive),5.94% (inactive),6.83% (inactive),0.9 (inactive),1.1% (inactive),1.7%,0.266 (inactive),–
NCCCC(=O)O,–,1 (inactive),–,–,–,–,2.4% (inactive),1.9%,–,–
O=C(CCNNC(=O)c1ccncc1)NCc1ccccc1,-4% (inactive),1 (inactive),1.01 (inactive),0.66% (inactive),-1.97% (inactive),0.97 (inactive),-1% (inactive),0.1%,-0.136 (inactive),–
Fc1ccc(C(c2ccc(F)cc2)N2CCN(C/C=C/c3ccccc3)CC2)cc1,-1% (inactive),1 (inactive),–,–,–,–,1.1% (inactive),-2.5%,–,–
COc1ccc2nc(S(=O)Cc3ncc(C)c(OC)c3C)[nH]c2c1 (stereo unspecified),–,–,1.02 (inactive),-1.97% (inactive),-3.54% (inactive),0.98 (inactive),8.5% (inactive),4.5%,-0.241 (inactive),–
CN1Cc2c(N)cccc2C(c2ccccc2)C1 (stereo unspecified),–,1 (inactive),–,–,–,–,3.1% (inactive),1.5%,–,–
CN1CCCCC1CCN1c2ccccc2Sc2ccc(S(C)=O)cc21 (stereo unspecified),–,–,0.96 (inactive),-2.77% (inactive),-3.18% (inactive),0.95 (inactive),2.6% (inactive),3.5%,0.284 (inactive),–
CN1CCN(C2=Nc3ccccc3Oc3ccc(Cl)cc32)CC1,-3% (inactive),1 (inactive),0.97 (inactive),1.19% (inactive),2.21% (inactive),0.92 (inactive),1.4% (inactive),-0.5%,-0.0658 (inactive),–
CC[C@@]1(O)C(=O)OCc2c1cc1n(c2=O)Cc2cc3c(CN(C)C)c(O)ccc3nc2-1,–,–,1.05 (inactive),1.98% (inactive),3.75% (inactive),1.02 (inactive),55.8% (active),20.6%,1.52 (inactive),–
Cc1cc(C(C)(C)C)cc(C)c1CC1=NCCN1,1% (inactive),1 (inactive),–,–,–,–,0.1% (inactive),1%,–,–
Cc1ncc([N+](=O)[O-])n1CCO,–,–,0.95 (inactive),-2.77% (inactive),4.52% (inactive),0.88 (inactive),-0.2% (inactive),0.7%,-0.317 (inactive),–
Cc1cccc(C)c1OCC(C)N (stereo unspecified),-2% (inactive),1 (inactive),1.06 (inactive),-4.09% (inactive),-4.29% (inactive),1.04 (inactive),1.9% (inactive),2.4%,–,–
CN1CCC(=C2c3ccccc3C=Cc3ccccc32)CC1,-1% (inactive),1 (inactive),0.97 (inactive),-2.84% (inactive),-0.39% (inactive),0.96 (inactive),3.3% (inactive),1.3%,-0.162 (inactive),–
